Among the data in PubChem BioAssay (NCI) are growth inhibition values, retold here.

A short description of assay [1]: NCI Yeast Anticancer Drug Screen. Data for the rad50 strain (AID 155).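 Also: 0% = growth of vehicle-only cultures of the same strain.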 The note with it: S. cerevisiae rad50 strain growth inhibition; at 50.0 µM; stronger effect = higher value. In short, it runs like this:
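Relative growth inhibition (compound vs vehicle) was measured in yeast with a defined repair-gene alteration.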

The nature of assay [2]: NCI Yeast Anticancer Drug Screen. Data for the mec2-1 strain (AID 157). The following applies: S. cerevisiae mec2-1 strain, at 50.0 µM, stronger effect = higher value. In short, it runs like this:
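Yeast mec2-1 mutant treated with compound. Readout: growth inhibition vs vehicle controls.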

Assay [3] is described as follows: NCI Yeast Anticancer Drug Screen. Data for the sgs1 mgt1 strain (AID 161).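 Also: 0% = growth of cultures given vehicle only.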 The following applies: S. cerevisiae sgs1 mgt1 strain, at 50.0 µM, stronger effect = higher value. In short, it runs like this:
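Read-out: growth inhibition vs vehicle controls. Cells: mutant yeast strain deficient in DNA damage repair.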

The nature of assay [4]: NCI Yeast Anticancer Drug Screen. Data for the cln2 rad14 strain (AID 165).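 Also: 0% = growth equal to vehicle treated cultures.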 The note with it: S. cerevisiae cln2 rad14 strain, at 50.0 µM, stronger effect = higher value. In short, it runs like this:
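cln2 rad14 yeast strain; compound exposure; growth inhibition read vs vehicle controls.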

Assay [5] can be described thus: NCI Yeast Anticancer Drug Screen. Data for the bub3 strain (AID 167). The following applies: S. cerevisiae bub3 mutant strain, at 50.0 µM, stronger effect = higher value. In short, it runs like this:
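Screening used yeast with an engineered genetic alteration affecting cell cycle control. Compound-exposed cultures were compared with vehicle cultures, and reduced growth was taken as inhibition.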

A short description of assay [6]: NCI Yeast Anticancer Drug Screen. Data for the mlh1 rad18 strain (AID 175). The note with it: S. cerevisiae mlh1 rad18 strain growth inhibition; at 50.0 µM; stronger effect = higher value. In short, it runs like this: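 Yeast w/ defined DNA-repair lesions; compound exposure; growth vs vehicle controls → % inhibition.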

SMILES strings stand for the structures. The panel holds about 79,000 compounds, 15% with a hit somewhere; the sample as a whole holds those more often. Unmarked numbers belong to inactive results. Calls of active or inactive are those of the source. Rule as the data show it: active = growth inhibition above about 70%; inactive = the rest.

On to `O=C1NC(=O)C2C3CCC(C3)C12` (stereo not given), for which the growth inhibition in assay [1] is 13.6%; in assay [2], -6.15%; in assay [3], -7.65%; in assay [4], -41.8%; in assay [5], 4.65%; in assay [6], 0.4%.
As to `O=[N+]([O-])c1ccc(Oc2cccc3ccccc23)c([N+](=O)[O-])c1`, the growth inhibition in assay [1] was 4.75%; in assay [2], 8.55%; in assay [3], 18.5%; in assay [4] it was -82.5%; in assay [5], 29.1%; in assay [6], 38.8%.
Regarding `CCCCCCCCCCCC(=O)OCC`, the growth inhibition in assay [1] is 26.8%; in assay [2], 22.4%; in assay [3], 8.45%; in assay [4], 25.2%; in assay [5], 9.15%; in assay [6], 8.7%.
As to `CC1(C)CS(=O)(=O)CC(C)(C)C(=N/N)/C1=N\N`, the growth inhibition in assay [1] was 20.1%; in assay [2], 26.9%; in assay [3] it was -13.2%; in assay [4], 5.8%; in assay [5], -6.95%; in assay [6], -18.2%.
For the compound `CCOC1CCC=CO1` (stereo not given), the growth inhibition in assay [1] is -9.65%; in assay [2] it was 3.7%; in assay [3], 39%; in assay [4], 28.7%; in assay [5] it was -21.9%; in assay [6], 39.6%.
Take `CCCCCCNC(=O)C1=C(C)NC(C)=C(C(=O)NCCCCCC)C1`: the growth inhibition in assay [1] is 4.9%; in assay [2] it was 1.35%; in assay [3], -6.4%; in assay [4], -24.9%; in assay [5] it was 6.8%; in assay [6], -42.2%.
With `CC(=O)C(C(C)=O)C(c1ccccn1)C(C(C)=O)C(C)=O`, the growth inhibition in assay [1] was -6.7%; in assay [2] it was -0.65%; in assay [3], -4.05%; in assay [4], -0.65%; in assay [5], 6.8%; in assay [6], -6.45%.
Take `CC(=O)N(C)N=Nc1ccc(Cl)cc1`: the growth inhibition in assay [1] is 10.4%; in assay [2], 11.7%; in assay [3], 2.05%; in assay [4], -17.6%; in assay [5], 3.8%; in assay [6] it was 15.9%.
As for `COc1ccc(COC(=O)Nc2ccc([N+](=O)[O-])cc2)cc1`, the growth inhibition in assay [1] was -38.2%; in assay [2], -3.6%; in assay [3], -28.1%; in assay [4] it was -5.3%; in assay [5], -18.5%; in assay [6], -12.2%.
For `Cc1ccc(N=Nc2cc(C)c(N)cc2N)c(S(=O)(=O)O)c1`, the growth inhibition in assay [1] was -33.3%; in assay [2], -5.35%; in assay [3], -16.4%; in assay [4], -38.5%; in assay [5], 3.45%; in assay [6], -24.5%.
With `O=C1NC(=O)C(=CN2C(=O)/C(=C/c3ccc(O)cc3)SC2=S)C(=O)N1`, the growth inhibition in assay [1] was -6.6%; in assay [2], -5.7%; in assay [3] it was 23.1%; in assay [4], 9.15%; in assay [5] it was 1.8%; in assay [6] it was 14.7%.
`CCCCCOP(=O)(Cc1ccc(Cl)cc1)OCCCCC`: the growth inhibition in assay [1] was 99.6% (active); in assay [2] it was 99.7% (active); in assay [3], 99.5% (active); in assay [4], 99.5% (active); in assay [5], 99.4% (active); in assay [6], 99.5% (active).
`CCOC(=O)C1CC=CCC1C(=O)OCC` (stereo not given): the growth inhibition in assay [1] is -5.25%; in assay [2] it was -7.5%; in assay [3], 0.5%; in assay [4], 2.55%; in assay [5], 1.3%; in assay [6], -19.5%.
Regarding `O=C(Cl)N(C1CCCCC1)C1CCCCC1`, the growth inhibition was -19% in assay [1]; -8.8% in assay [2]; -1.5% in assay [3]; -10.9% in assay [4]; 2.35% in assay [5]; -12.9% in assay [6].
As for `Cc1cc(=O)oc2c(C)c(O)ccc12`, the growth inhibition was 0% in assay [1]; -16.5% in assay [2]; -3.15% in assay [3]; 13.7% in assay [4]; -16.6% in assay [5]; 16.4% in assay [6].
For the compound `CC(=O)NC1C(OC(C)C(=O)NC(C(=O)NC(CCC(=O)NCCCNC2c3ccccc3Nc3cccc([N+](=O)[O-])c32)C(N)=O)C(C)C)C(O)C(CO)OC1(C)OCc1ccccc1` (stereo not given), the growth inhibition is -29.1% in assay [1]; -20.4% in assay [2]; 4.3% in assay [3]; 13.4% in assay [4]; -25.8% in assay [5]; 3.25% in assay [6].
In the case of `O=C(Cc1nc2ccc([N+](=O)[O-])cc2[nH]c1=O)C(=O)Nc1ccccc1[N+](=O)[O-]`, the growth inhibition in assay [1] was 25.6%; in assay [2], 8.8%; in assay [3], 11.1%; in assay [4] it was 12.2%; in assay [5] it was 15.8%; in assay [6], 6.05%.
As for `O=C1c2scnc2-c2nccc3c2c1nc1ccccc13`, the growth inhibition in assay [1] is 60.3%; in assay [2], 75.5% (active); in assay [3] it was 66.8%; in assay [4] it was 53.2%; in assay [5] it was 80.9% (active); in assay [6], 74.9% (active).
In the case of `Cc1ccc(S(=O)(=O)CC(O)(C(C)C)C(C)C)cc1`, the growth inhibition in assay [1] was -19%; in assay [2], -8.6%; in assay [3], -14.2%; in assay [4], 12.8%; in assay [5], 16.6%; in assay [6], -17.4%.
Turning to `CC(C)CN1CC(C)C(=O)NC1=O` (stereo not given), the growth inhibition in assay [1] is 1.4%; in assay [2] it was -3.4%; in assay [3], -2.45%; in assay [4], 3.85%; in assay [5], 1%; in assay [6], 5.4%.
